44 molecules from PubChem BioAssay (NCATS) can be followed below.

SMILES strings stand for the structures. Inconclusive results are not listed. Values without a mark were called inactive. The source made the active and inactive calls. The call rests on the fitted dose curve; in most records, active means well fitted curve in the direction sought with a large enough effect; inconclusive means small, poorly fitted or top-dose-only effect, or another doubt; inactive means no such curve, though single readings can be large; an effect the other way counts as inactive or inconclusive.

The target of test [1] is Cytochrome P450 3A7 (Homo sapiens) (UniProt P24462). Briefly: Cytochrome P450 family 3 subfamily A member 7 (CYP3A7) small molecule antagonists: luciferase biochemical qHTS assay (AID 1963596). Further: on the % scale 0 is the no-effect control and ±100 the full control effect; nearly all actives have a fitted effect of over 40% in size. Put shortly: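 P450-Glo luminescent assay: CYP3A7 enzyme converts a proluciferin substrate to luciferin, detected by luciferase reagent; light proportional to activity. Compounds in DMSO preincubated 10 min with enzyme-substrate mix at room temperature, then NADPH regeneration added for 1 h.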

Test [2] is described as follows: Viability qHTS for spleen associated tyrosine kinase inhibitor (SYKi) naive MV4-11 cells (AID 1963823). Further: nearly all actives have a fitted effect of over 40% in size. Further: potency means the concentration at half of the fitted maximal effect. An outline of the steps:
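qHTS, SYK inhibitor-naive MV4-11; 500 cells/well; 72 hr compound exposure, 37 C; CellTiter-Glo added, 10 min RT; luminescence read.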
A general note: qHTS replaces the single test concentration by a dilution series.

Test [3] is described as follows: Viability qHTS for spleen associated tyrosine kinase inhibitor (SYKi) drug resistant MV4-11 cells (AID 1963824). Further: nearly all actives have a fitted effect of over 35% in size. Further: potency means the concentration at half of the fitted maximal effect. Put shortly:
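CellTiter-Glo luminescence, read 10 min after reagent addition, reports viability after a 72 hr compound exposure. Cells are an MV4-11 line made resistant to SYK inhibition, seeded at 500 per well onto compound-containing plates.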

Test [4] can be described thus: Quantitative highthroughput screen to assess conditional lethalithy of NOMO1 cells grown in RPMI1640 with dialyzed fetal bovine serum (RPMI+ds) (AID 1963877).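 Further: series mostly up to about 46 µM; 100% = DMSO control wells and 0% = empty wells; nearly all actives have a fitted effect of over 30% in size.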 An outline of the steps:
(§1)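 Each medium arm—HPLM with 10% dialyzed FBS, or RPMI1640 with 5 mM glucose and 10% untreated or dialyzed FBS—was screened against an 11-point, 3-fold compound titration for 48 h at 37 °C, with CellTiter-Glo luminescence as endpoint.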

A short description of test [5]: Quantitative highthroughput screen to assess conditional lethalithy of NOMO1 cells grown in Human Plasma-Like Medium with dialyzed fetal bovine serum (HPLM+ds) (AID 1963878).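 Further: 100% = DMSO wells and 0% = empty wells on each plate; nearly all actives have a fitted effect of over 35% in size.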 An outline of the steps: as §1
Test [6] is described as follows: Quantitative highthroughput screen to assess conditional lethalithy of P12 Ichikawa cells grown in Human Plasma-Like Medium with dialyzed fetal bovine serum (HPLM+ds) (AID 1963879). Further: nearly all actives have a fitted effect of over 35% in size. Further: potency means the concentration at half of the fitted maximal effect. On Viability: series mostly up to about 46 µM. Particulars: Potency: viability. An outline of the steps:
as §1

Test [7] can be described thus: Quantitative highthroughput screen to assess conditional lethalithy of SEM cells grown in Human Plasma-Like Medium with dialyzed fetal bovine serum (HPLM+ds) (AID 1963882). Further: nearly all actives have a fitted effect of over 35% in size. Further: potency means the concentration at half of the fitted maximal effect. On Viability: series mostly up to about 46 µM. An outline of the steps: as §1
A short description of test [8]: Quantitative highthroughput screen to assess conditional lethalithy of SEM cells grown in RPMI1640 with unreated serum (RPMI+s) (AID 1963883). Further: nearly all actives have a fitted effect of over 35% in size. Further: potency means the concentration at half of the fitted maximal effect.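 On Viability: 100% = DMSO wells and 0% = empty wells without cells.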 Put shortly: as §1
Test [9] can be described thus: Cellular viability qHTS for adrenocortical cancer (ACC) cell line SW-13 (AID 1963989).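 Further: cells grown in serum-free medium with ITS supplement; on the % scale 0 is the no-effect control and ±100 the full control effect; nearly all actives have a fitted effect of over 65% in size.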 Conditions: SW-13 ACC cells viability, CellTiter-Glo, 48 h; activity (max response): stronger effect = lower value. An outline of the steps:
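Compound titrations (up to 46 uM final, in DMSO) were applied to SW-13 cells for 48 h at 37C/5% CO2. Reading used CellTiter-Glo after 20 min at room temperature; fitted curves yielded IC50 and efficacy.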

The nature of test [10]: Cellular viability qHTS for adrenocortical cancer (ACC) cell line NCI-H295R (AID 1963990).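 Further: 0% = DMSO only wells and -100% = full killing with cytotoxic reference compound; nearly all actives have a fitted effect of over 60% in size.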 Put shortly: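 Readout: CellTiter-Glo luminescence, 20 min RT. Exposure: 48 h, 37C/5% CO2. Cells: NCI-H295R, ITS-DMEM serum-free. Range: up to 46 uM. Analysis: 4PL fit, IC50 plus efficacy.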
Test [11] in a line: Quantitative highthroughput screen to assess conditional lethalithy of NOMO1 cells grown in RPMI1640 with untreated serum (RPMI+s) (AID 1963876). An outline of the steps:
as §1

Test [12] is described as follows: Quantitative highthroughput screen to assess conditional lethalithy of P12 Ichikawa cells grown in RPMI1640 with untreated serum (RPMI+s) (AID 1963881). Conditions: Potency: viability. An outline of the steps:
as §1

Test [13] in a line: Quantitative highthroughput screen to assess conditional lethalithy of SEM cells grown in RPMI1640 with dialyzed fetal bovine serum (RPMI+ds) (AID 1963884). Put shortly:
as §1

Cytochrome P450 3A7 (Homo sapiens), sequence (P24462 whole entry, looked up): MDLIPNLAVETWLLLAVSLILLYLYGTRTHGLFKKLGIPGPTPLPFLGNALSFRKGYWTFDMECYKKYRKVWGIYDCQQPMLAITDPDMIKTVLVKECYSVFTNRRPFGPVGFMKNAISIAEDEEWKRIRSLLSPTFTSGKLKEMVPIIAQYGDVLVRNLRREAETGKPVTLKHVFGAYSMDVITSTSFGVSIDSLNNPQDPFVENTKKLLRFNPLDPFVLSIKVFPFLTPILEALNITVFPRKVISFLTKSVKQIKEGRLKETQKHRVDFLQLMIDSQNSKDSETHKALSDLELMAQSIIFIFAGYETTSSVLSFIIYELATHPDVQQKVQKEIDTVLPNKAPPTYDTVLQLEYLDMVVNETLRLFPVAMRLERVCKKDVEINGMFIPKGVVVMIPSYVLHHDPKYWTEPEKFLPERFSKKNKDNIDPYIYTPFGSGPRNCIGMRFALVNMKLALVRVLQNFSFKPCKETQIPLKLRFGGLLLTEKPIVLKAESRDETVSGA

`NCCS[As](SCCN)c1ccc(Nc2nc(N)nc(N)n2)cc1`: the Potency entry in [1] is “inactive”.
Still for that read-out and setting: to `O=C(CC1NCCC[C@H]1O)Cn1cnc2cc(Br)c(Cl)cc2c1=O` (some centres undefined) belongs “inactive”.
`CN(C)CCc1ccc(O)cc1`: the Potency result in [1], in test [2], in test [3], in [4], in test [5] and in test [6] was “inactive” each time. Besides, the Potency result in test [7], in test [8] and in test [10] was “inactive” in each case. Moreover, in test [9], the activity (max response) is -2.47%.
Consider `CC(Cc1ccccc1)NC=O` (centres undefined), for which, in test [1], the Potency entry is “inactive”.
In the case of `CN1C(=O)CCS(=O)(=O)C1c1ccc(Cl)cc1` (centres undefined), the Potency entry in test [1], in test [2], in test [3], in test [11], in test [6] and in test [12] was “inactive” throughout. Also, the Potency entry in test [8] and in [10] was “inactive” throughout.
For `CCCCc1ccc(C(=O)O)nc1`, the Potency entry in test [1] is “inactive”.
Still for that read-out and setting: to `c1ccc([C@@H]2C[C@H]2NC2CCNCC2)cc1` belongs “inactive”.
Still for that read-out and setting: to `C=CCC1(CC(C)C)C(=O)NC(=O)NC1=O` belongs “inactive”; to `CCCCNCC(O)c1ccc(O)cc1` (centres undefined), “inactive”.
In the case of `O=P1(N(CCCl)CCCl)NCCCO1` (centres undefined), the Potency result in [1], in test [2], in [3], in [5] and in [10] was “inactive” throughout. Also, the Potency in test [6] was 10.5 µM (active); in test [7], 9.35 µM (active); in test [8], 8.33 µM (active).
Take `COc1ccsc1CNCC[C@@]1(c2ccccn2)CCOC2(CCCC2)C1`: the Potency result in [1], in test [2] and in test [3] was “inactive” each time.
For the molecule `CN1C2CCC1CC(OC(=O)N1Cc3ccccc3NC1=O)C2` (centres undefined), the Potency entry in [1], in test [2] and in test [3] was “inactive” in each case.
Consider `Cc1ccccc1CN1CCC(N2CCC(n3c(=O)[nH]c4ccccc43)CC2)CC1`, for which the Potency result in [1] was “inactive”.
In the case of `CNC(=O)NC(O)C(Cl)(Cl)Cl` (centres undefined), the Potency result in test [1], in test [2] and in [3] was “inactive” each time.
Regarding `O=c1[nH]oc2c1CCNC2`, the Potency entry in test [1], in test [2] and in test [3] was “inactive” in each case. In addition, in [9], the activity (max response) was 5.4%.
Regarding `N#Cc1ccc([C@H]2CCCC[C@H]2O)cc1C(F)(F)F`, the Potency entry in [1] is “inactive”.
Still for that read-out and setting: the value for `CC(C)(N)Cc1ccccc1` was “inactive”.
Take `CCC(C(N)=O)N1CCCC1=O` (centres undefined): the Potency entry in test [1], in [2] and in test [3] was “inactive” in each case. For the same molecule, the activity (max response) in test [9] is -1.47%.
Consider `CCCCCCn1c(=O)c(C(=O)Nc2ccc(C(=O)OCCC)cc2)c(O)c2ccccc21`, for which the Potency entry in test [1] was “inactive”. The viability (% of control) in test [2] is 62.6% [at 9.25 µM]. The viability, % of control in test [3] is 83.2% [at 9.25 µM].
As to `NCC(O)c1cccc(O)c1` (centres undefined), the Potency result in test [1] was “inactive”.
Same read-out and setting: the value for `C#CC(C)(O)CC` (centres undefined) was “inactive”; that for `CN(C)CCc1c[nH]c2ccc(CN3CCN(C)S3(=O)=O)cc12` was “inactive”; that for `O=C(N1CCCCC1Cc1ccccc1)n1cc(-c2ccc(-c3ccccc3)cc2)nn1` (centres undefined) was “inactive”.
The same measure, in the same setting: to `NCCCCCNC1(c2ccccc2)CCCCC1` belongs “inactive”.
Regarding `CCCCCn1cc(C(=O)c2cccc3ccccc23)c2ccccc21`, the Potency entry in [1] was “inactive”.
The same measure, in the same setting: to `CCN1CCN(C(c2ccc(Cl)cc2)c2ccc(Cl)cc2)CC1` belongs “inactive”.
`CCN(CC)N(O)N=O`: the Potency result in test [1] was “inactive”.
Same read-out and setting: the value for `O=C(N1CCOCC1)N1CCN(c2ccc(Cl)cc2)CC1` was “inactive”.
On to `CN1C(=O)C(Cc2ccc3ccccc3c2)N=C(c2ccc(O)cc2)c2cc(Cl)ccc21` (centres undefined), for which the Potency result in test [1] was “inactive”. For the same molecule, the results for the Potency in [2] and in test [3] were 20.6 µM (active) and 13 µM (active), respectively.
As to `O=[As]O[As]=O` (centres undefined), the Potency result in test [1] is “inactive”.
Same read-out and setting: to `CCCCCCCCOC(=O)c1ccccc1C(=O)OCCCCCCCC` belongs “inactive”; to `O=C(N[C@H]1N=C(c2ccccc2F)c2cccc3c2N(CC3)C1=O)c1cc2ccccc2[nH]1`, “inactive”.
As to `Cc1c(Cl)cccc1S(=O)(=O)Nc1nc(CC(=O)N2CCN(C)CC2)cs1`, the Potency entry in [1] and in [2] was “inactive” throughout.
Take `C=CCN1CCC23c4c5ccc(O)c4O[C@H]2C(=O)CC[C@@]3(O)C1C5` (some centres undefined): the Potency entry in test [1] was “inactive”.
Consider `CCNC(C)Cc1cccc(C(F)(F)F)c1` (centres undefined), for which, in [1], the Potency entry is “inactive”.
The same measure, in the same setting: the value for `O=C(N[C@@H]1N=C(c2ccccc2F)c2cccc3c2N(CC3)C1=O)c1cc2ccccc2[nH]1` was “inactive”.
As for `CC(C)N(CCNC(=O)CN1CCCC1=O)C(C)C`, the Potency result in [1], in test [2], in [3], in test [7], in test [8] and in test [13] was “inactive” each time.
Consider `CN=C(NS(=O)(=O)c1ccc(Cl)cc1)N1C[C@H](c2ccccc2)C(c2ccc(Cl)cc2)=N1`, for which the Potency entry in test [1] was “inactive”. In addition, the Potency in [2] and in [3] was 20.6 µM (active) throughout.
Regarding `Cc1ccc(Cl)c(O)c1`, the Potency entry in test [1], in test [2], in test [3] and in test [10] was “inactive” in each case. In addition, the activity (max response) in test [9] was 12.5%.
For `CC(C)(C)NCC(O)c1ccccc1Cl` (centres undefined), the Potency result in test [1], in [2] and in [3] was “inactive” each time. Also, the activity (max response) in [9] was 3.76%.
On to `OC(O)C(Cl)(Cl)Cl`, for which the Potency entry in [1], in [2], in [3] and in test [10] was “inactive” throughout. The activity (max response) in test [9] is 12.7%.
For the molecule `CCC1(CC)C(=O)C=CNC1=O`, the Potency entry in test [1], in test [2], in test [3] and in test [10] was “inactive” in each case. The activity (max response) in test [9] is 0.834%.
For the molecule `COc1ccccc1N1CCNCC1`, the Potency result in [1], in test [2], in test [3] and in [10] was “inactive” in each case. In addition, the activity (max response) in [9] is -19.4%.
As to `CC[N+]1(CC)CCC(OC(=O)C(O)(c2ccccc2)c2ccccc2)C1` (centres undefined), the Potency entry in test [1], in test [2], in test [3] and in test [10] was “inactive” in each case. The activity (max response) in test [9] was 5.92%.
